This is a sample that favours compounds with a hit; in the whole collection about 1.2% have one here.
CCT chaperon mod: modulators of cytosolic chaperonin (CCT/TRiC) activity | activity change, % (test concentration not listed), hits read low | AID 651819 | purified chaperonin ATPase assay, HTRF ADP detection, 30 min | hit rate 0.3% among 360,000; in the data active means activity change below about -30%
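TRiC at 40 or 20 nM final (batch-dependent) in 30 mM Tris pH 7.4, 100 mM KCl, 5 mM MgCl2, 1 mM DTT, with compound at single 76 uM and 10 uM ATP, 30 min at 37 deg C. ADP detected by HTRF Transcreener, 665/615 ratio.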
Six1-Eya2 blk: inhibitors of human Six1/Eya2 interaction. Q15475+O00167. AlphaScreen GST-Six1/His-Eya2 binding, biochemical; stronger effect = lower value. activity change, % (test concentration not listed). hit rate 0.56% among 360,000. AID 651725
Target sequence (O00167 whole entry, looked up): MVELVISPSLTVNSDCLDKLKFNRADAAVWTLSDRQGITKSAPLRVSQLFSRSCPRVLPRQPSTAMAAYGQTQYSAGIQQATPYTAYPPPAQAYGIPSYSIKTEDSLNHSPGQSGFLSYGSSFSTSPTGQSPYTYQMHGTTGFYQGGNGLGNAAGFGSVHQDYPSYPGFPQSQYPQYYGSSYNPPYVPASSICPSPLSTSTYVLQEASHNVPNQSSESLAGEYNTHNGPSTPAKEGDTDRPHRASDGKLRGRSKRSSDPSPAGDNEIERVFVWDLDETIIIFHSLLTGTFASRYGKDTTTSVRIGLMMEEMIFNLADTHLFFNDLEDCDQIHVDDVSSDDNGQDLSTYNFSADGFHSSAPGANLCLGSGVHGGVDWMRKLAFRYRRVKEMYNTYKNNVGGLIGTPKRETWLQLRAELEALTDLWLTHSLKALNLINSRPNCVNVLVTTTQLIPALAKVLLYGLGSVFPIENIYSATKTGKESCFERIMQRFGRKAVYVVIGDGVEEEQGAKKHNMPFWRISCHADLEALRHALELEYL
Target sequence (Q15475 whole entry, looked up): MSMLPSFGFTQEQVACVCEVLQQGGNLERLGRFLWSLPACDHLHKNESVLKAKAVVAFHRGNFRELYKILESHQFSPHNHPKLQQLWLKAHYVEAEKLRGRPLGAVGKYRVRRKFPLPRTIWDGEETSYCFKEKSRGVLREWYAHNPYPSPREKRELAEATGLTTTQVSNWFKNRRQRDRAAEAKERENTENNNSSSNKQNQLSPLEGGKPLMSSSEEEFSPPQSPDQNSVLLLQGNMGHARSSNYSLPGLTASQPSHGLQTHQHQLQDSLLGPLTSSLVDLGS
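AlphaScreen with GST-Six1 and His-Eya2 (5X mix: 250 nM and 500 nM), glutathione donor and nickel acceptor beads; buffer 50 mM Tris pH 8.0, 300 mM NaCl, 1 mM TCEP; 1 h at 37 C in the dark.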
Akt phos inh: inhibitors of Akt phosphorylation | Neuro2A IGF-stimulated pAkt S473 HTRF, 20 min; stronger effect = lower value | activity change, % for hits at 50 µM | hit rate 0.32% among 360,000; in the data active means activity change below about -80%; inconclusive means mostly about -51% to -80%
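Single-point screen (50 µM final compound) in Neuro2A cells stimulated 20 min with 6 nM IGF at 37 deg C. After lysis, Ser473-phosphorylated Akt read by HTRF (ex 330 nm, em 615/665 nm) as the 665/615 ratio.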
CtBP-E1A inh: CtBP/E1A binding inhibition; AlphaScreen GST-E1A/His-CtBP binding, 1536-well; stronger effect = lower value; hit rate 0.49% among 340,000; AID 651724; activity change, % (test concentration not listed)
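Protein mix (5X: 125 nM each GST-E1A, His-CtBP) was incubated with pinned compound 2 h at 37 deg C in dark, in 50 mM Tris pH 8.0 buffer with 300 mM NaCl. Glutathione donor and nickel acceptor beads followed; AlphaScreen signal read after 1 h.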
* marks the source's active call; other numbers are inactive results; i = inactive; ? = inconclusive; . = no result shown. Unless noted, no stated cut-off is given here; in the data, active means activity change below about -65%; inconclusive means mostly about -30% to -63%; inactive means weaker than that. On the % scale 0 is the no-effect control and ±100 the full control effect.

SMILES | CCT chaperon mod | Six1-Eya2 blk | Akt phos inh | CtBP-E1A inh
CC(C)N(Cc1ccccc1)C(=O)COC(=O)/C=C/c1cnc2ccccc2n1 | -1.0 | -21.9 | i | -86.8*
Cc1ccc(SCCCn2cncn2)cc1 | 1.0 | 0.7 | -111.2%* | -1.5
Cc1n[nH]c(C)c1Cc1c(F)cccc1Cl | 0.1 | 1.0 | i | 2.0
O=C1C2CCCN2C(=O)N1CCCCN1CCN(c2ccc(F)cc2)CC1 (stereo not given) | -2.8 | 4.5 | i | 6.3
COc1cc(OC)c(OC)cc1/C=N/N(C)c1ccccc1 | -1.8 | -66.0* | i | ?
Cc1noc(C)c1C(=O)Nc1ccccc1N1CCOCC1 | -30.3* | -3.5 | i | -4.2
O=c1ccc(-c2ccc([N+](=O)[O-])cc2)nn1-c1ccccc1 | -7.3 | -2.2 | i | 3.4
C#CCn1cc(/C=C2\NC(=O)NC2=O)c2ccccc21 | -1.5 | ? | i | -26.4
CCn1c(C)nc2cc(C(=O)N/N=C(\C)c3ccccc3O)ccc21 | 0.3 | -16.7 | i | -28.2
O=[N+]([O-])c1ccc(-c2cnc3ccccc3n2)cc1 | -37.8* | -20.0 | i | -21.4
Cc1ccc(C(=O)N/N=C/c2cc(Br)ccc2O)cn1 | 0.8 | -89.3* | i | -90.8*
COc1cc(NC(=O)Nn2cnnc2)cc(OC)c1OC | 0.7 | -11.5 | i | -8.1
Cc1csc(NC(=O)c2cccn2C)n1 | -5.5 | -6.9 | i | -13.4
COc1ccc(C(=O)Oc2cccc3cccnc23)cc1[N+](=O)[O-] | -2.2 | -88.2* | i | -72.4*
CCOC(=O)CNC(=O)CNC(=O)c1ccc(OC)cc1 | -1.8 | 3.3 | -108.0%* | 2.0
COc1cccc(C(=O)NC(=S)Nc2ccc(N3CCCC3)cc2)c1 | -2.2 | -67.7* | i | ?
COC(=O)c1sccc1NC(=O)c1ccc(C)o1 | 0.0 | -9.1 | i | -7.0
N#Cc1ccccc1OCC(=O)Nc1nc(-c2ccccn2)cs1 | 0.0 | -82.6* | i | ?
CCSc1nnc(NC(=O)c2ccccn2)s1 | -10.1 | -94.2* | i | -91.4*
COc1cc(/C=N/n2cnnc2)ccc1OCCOc1ccccc1 | -3.0 | 7.7 | i | -4.8
Cc1cc(NC(=O)CCc2ccc(C)o2)no1 | 0.3 | -76.9* | i | -18.0
COc1ccccc1Cc1c(-c2ccc(C#N)cc2)nc2ccc(C)cn12 | -0.3 | -9.6 | i | 0.5
C/C(=N\NC(=O)c1cc(-c2cccs2)nc2ccccc12)c1ccccn1 | 0.0 | -82.4* | i | -86.0*
COc1ccc([C@H]2C[C@@H](O)[C@H](n3cc(COC(=O)c4ccccc4)nn3)CN2C(=O)c2cccs2)cc1 | 0.5 | -0.8 | i | -5.1
COc1cc([N+](=O)[O-])cc(/C=N/NC(=O)c2ccc(C)nc2)c1O | -1.1 | -88.1* | i | -94.6*
SMILES | CCT chaperon mod | Six1-Eya2 blk | Akt phos inh | CtBP-E1A inh
O=C(CSc1nnc2c(n1)[nH]c1ccccc12)Nc1ccc(S(=O)(=O)Nc2ncccn2)cc1 | -3.6 | -76.0* | i | .
CC(=O)Nc1ccc(SCC(=O)N(CCC#N)c2cc(C)cc(C)c2)cc1 | -3.0 | -5.5 | -109.9%* | -3.2
O=C(N/N=C/c1ccccn1)c1cc(-c2ccncc2)nc2ccccc12 | -3.0 | -72.5* | i | -73.3*
COc1cc([N+](=O)[O-])cc(/C=N/NC(=O)c2ccc(NC(=O)c3ccc(C)cc3)cc2)c1O | -2.5 | -8.0 | i | ?
O=C(NCCCN1CCOCC1)C(=O)NCC1OCCN1S(=O)(=O)c1ccc(Cl)cc1 (stereo not given) | -33.5* | 6.4 | i | 0.5
COc1ccc(N2CCN(C(=O)CSc3nnc4c(C)cc5ccc(C)c(C)c5n34)CC2)cc1 | -1.6 | -1.7 | -118.9%* | 2.3
O=C(CNCc1ccccn1)N1CCc2ccccc2C1 | -43.6* | -89.0* | i | -94.7*
Cc1c(OC(C)C(=O)NCC2CCC(C(=O)O)CC2)ccc2c3c(c(=O)oc12)CCCC3 (stereo not given) | -36.7* | 4.5 | i | 1.7
COc1ccc(C(CNC(=O)C(C)Oc2ccc(Br)cc2)N2CCCCC2)cc1 (stereo not given) | 0.4 | -6.8 | i | -5.6
COC(=O)Cn1cnc2c(C#N)c3n(c2c1=O)CCCCC3 | -1.9 | 4.5 | i | 2.2
COC(=O)c1c(NC(=O)CCCC(=O)O)sc(C)c1C | 0.0 | 14.3 | i | 0.7
CCN(CC)C(=O)CSc1nc(N)c(C#N)c(-c2cccs2)c1C#N | -1.6 | -20.4 | i | -24.3
NC(=O)COC(=O)c1ccccc1Oc1ccccc1 | -0.4 | 6.3 | i | 5.8
Cc1cc(F)cc(-c2cc(C(=O)NCc3ccccn3)[nH]n2)c1 | -0.8 | 1.0 | i | 1.6
Cc1nc(N/N=C/c2ccc(O)cc2O)cc(N2CCOCC2)n1 | -1.3 | -78.7* | i | -93.4*
CC(c1ccco1)N(C(=O)c1cccc(S(=O)(=O)N(C)C)c1)c1ccccn1 (stereo not given) | -51.0* | 4.3 | i | -2.7
COc1ccc(C(=O)NCC(C)(C)N2CCOCC2)cc1S(=O)(=O)N1CCCC1 | -1.9 | 5.7 | i | 10.7
CCOC(=O)c1c2c3c(c(Cl)ccc3[nH]c1=O)C(=O)c1ccccc1-2 | -3.7 | -76.4* | i | -89.1*
O=C(Nc1ccc(N2CCOCC2)cc1)c1ccncc1 | -0.9 | 8.1 | i | 8.2
O=C(/C=C/c1ccco1)Nc1ccc(Oc2ccc(Cl)cc2)cc1 | 0.1 | -10.8 | -107.9%* | -2.8
O=C(O)CCS(=O)(=O)c1cccc2cccnc12 | -3.7 | -6.1 | . | 0.0
Cc1nn(-c2ccccc2)c(C)c1/C=C/C(=O)OCC(=O)Nc1ccc(C(N)=O)cc1 | -0.3 | 8.8 | i | .
CCn1nc(C)c(CN2CCC(C(=O)Nc3cccc(-c4cccc(Cl)c4)c3)CC2)c1C | 0.4 | 19.9 | i | .
Cc1ccc(S(=O)(=O)N2C[C@H]3N(C(=O)OC(C)C)N(C(=O)OC(C)C)C[C@H](OC(=O)Nc4cccs4)[C@@]3(O)C2)cc1 | -3.2 | -6.2 | i | -6.1
COc1cccc(N=Nc2ccc3ccccc3c2O)c1 | 0.7 | -81.9* | i | .
SMILES | CCT chaperon mod | Six1-Eya2 blk | Akt phos inh | CtBP-E1A inh
CCOc1ccccc1-c1nc(C(N)=O)c2[nH]c(=O)n(-c3cccc(C)c3)c2n1 | 1.7 | -5.5 | i | -0.1
Cc1ccccc1S(=O)(=O)NNC(=O)C(=O)NNc1ccccn1 | 1.8 | -81.7* | i | -71.2*
C/C(=N\NC(=O)c1ccc(Cl)c(Cl)c1)c1ccccn1 | 0.3 | ? | i | ?
CC(C)(C)C(=O)/C=C(\N)c1ccncc1 | 3.5 | -7.6 | -101.1%* | -5.1
Cc1cc2nc3c(nc2cc1C)C1(C(=O)N(C)C)CCC3(C)C1(C)C (stereo not given) | -1.3 | -0.1 | -110.3%* | -2.9
O=C(CCSc1ccccc1)Nc1nccs1 | -1.0 | 4.4 | i | 7.9

High-throughput results (PubChem BioAssay)
